Sampled rows, rich in hits. Any-hit rate of the full collection: about 9.4%.
ELG1 genotox = inducers of genotoxicity in HEK293T ELG1-luciferase cells; HEK293T ELG1-luciferase reporter, luminescence, 16 h; Potency, µM (series often up to 46 µM), without a hit: at the highest dose activity change, positive = activation, usual class: activators; 1.3% of 330,000 active; AID 504466; note: % of control where 0% means no effect; nearly all actives have a fitted effect of over 60% in size
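Cells (2,000/well) expressing the ELG1-luciferase fusion are dosed by pin tool and kept 16 hr at 37 °C, 5% CO2. Signal comes from ONE-Glo luciferase reagent after 30 min at room temperature.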
Rab9 prom act = activators of Rab9 promoter; AID 485297; Potency, µM (top dose mostly 9.22 µM), for inactives: top-dose activation, negative = inhibition, actives largely listed as activators; 2.8% of 320,000 active; Huh7 Rab9 promoter-luciferase reporter, luminescence, 24 h; note: % of control where 0% means no effect; nearly all actives have a fitted effect of over 60% in size
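Huh7 cells stably carrying Rab9 promoter–luciferase reporter, plated 1500 cells/well, compound added after 2 h and incubated 24 h at 37 °C; luciferase luminescence then read after 10 min with detection reagent.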
SMN2 splice up = enhancers of SMN2 splice variant expression. Potency, µM (top dose mostly 46.1 µM), for inactives: top-dose activity change, positive = activation, usual class: activators. 2.8% of 210,000 active. HEK293 SMN2-luciferase splicing reporter, luminescence, 30-36 h. AID 1458; note: % of control where 0% means no effect; nearly all actives have a fitted effect of over 55% in size
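HEK293 cells carry an SMN2 minigene-luciferase reporter in which exon 7 inclusion puts luciferase in frame. Cells were seeded at 2000 cells/well, attached for 10-12 hours, then exposed to compounds for 30-36 hours at 37C before ONE-Glo luminescence.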
FLuc modulator = counter-screen for miR-21 project: firefly luciferase inhibitors or activators; P08659; purified FLuc, Km substrates, luminescence inhibition; AID 588342; Potency, µM (titrated, usually from 57.5 µM), without a hit: at the top dose activity change, negative = inhibition, usual class: inhibitors; 6.9% of 360,000 active;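 note: plate controls were vehicle for no effect and reference inhibitor for full effect; nearly all actives have a fitted effect of over 55% in size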
Target sequence (P08659 whole entry, looked up): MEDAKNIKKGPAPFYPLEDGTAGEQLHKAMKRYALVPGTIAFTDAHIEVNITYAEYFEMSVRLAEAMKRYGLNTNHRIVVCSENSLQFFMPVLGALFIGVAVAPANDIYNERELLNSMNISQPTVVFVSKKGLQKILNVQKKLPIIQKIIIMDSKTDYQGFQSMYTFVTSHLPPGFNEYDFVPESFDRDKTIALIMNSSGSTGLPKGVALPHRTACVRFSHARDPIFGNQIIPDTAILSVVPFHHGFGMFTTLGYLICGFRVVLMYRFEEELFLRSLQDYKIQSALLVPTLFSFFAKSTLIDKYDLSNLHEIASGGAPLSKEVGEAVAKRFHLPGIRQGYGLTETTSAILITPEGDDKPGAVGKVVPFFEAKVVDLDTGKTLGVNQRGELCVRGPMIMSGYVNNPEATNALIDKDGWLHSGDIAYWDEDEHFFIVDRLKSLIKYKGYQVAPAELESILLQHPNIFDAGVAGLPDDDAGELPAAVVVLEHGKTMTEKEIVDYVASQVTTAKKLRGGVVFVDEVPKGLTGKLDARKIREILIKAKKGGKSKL
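Biochemical qHTS of compounds, final roughly 60 µM downward over six points, against 10 nM purified firefly luciferase using Km concentrations of substrates (10 uM D-luciferin, 10 uM ATP) in Tris acetate pH 7.5 buffer; luminescence output.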
NPC1 promoter act = NPC1 promoter activation; Huh7 NPC1 promoter luciferase reporter, 24 h; Potency, µM (top dose mostly 9.22 µM), inactives show at the highest dose activation, hits mostly activators; 2.4% of 320,000 active; note: % of control where 0% means no effect; nearly all actives have a fitted effect of over 60% in size
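Luminescence from an NPC1 promoter-driven luciferase reporter in stably transfected Huh7 cells was measured after 24 h compound treatment at 37 °C, followed by 10 min ambient incubation with luciferase detection reagent.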
ELG1 DNA repair = inhibitors of ELG1-dependent DNA repair in HEK293T cells | 2.3% of 330,000 active | AID 504467 | Potency, µM (doses to about 46.1 µM), for the others: at the top dose activity change, negative = inhibition, hits mostly inhibitors | HEK293T ELG1-luciferase reporter, luminescence, 16 h; DNA damage induced by 5-fluorouridine; note: % is set by controls: 0 for no effect and ±100 for the full control effect; nearly all actives have a fitted effect of over 55% in size
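5-Fluorouridine DNA damage + compound/DMSO, 2,000 cells/well, 16 h, 37 °C/5% CO2. ONE-Glo, 30 min RT, luminescence. Readout = decrease in reporter signal.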
Numbers without * were called inactive. Calls come from the whole dose curve; as a rule, active = well fitted curve in the direction sought with a large enough effect; inconclusive = small, poorly fitted or top-dose-only effect, or another doubt; inactive = no such curve, though single readings can be large; an effect the other way counts as inactive or inconclusive. Potency is the fitted concentration of half-maximal effect.

Results for COc1ccc(NC(=O)c2ccc(-n3nc(C)cc3C)cc2)cc1OC ?
ELG1 genotox: 0%; Rab9 prom act: 18%; SMN2 splice up: -21%; FLuc modulator: 15µM*; NPC1 promoter act: -2%; ELG1 DNA repair: inconclusive

How did CC(C)(C)c1ccc(-c2nnc3sc(-c4ccccn4)nn23)cc1 do in these assays?
ELG1 genotox: inconclusive; Rab9 prom act: inconclusive; SMN2 splice up: -14%; FLuc modulator: 9.5µM*; NPC1 promoter act: 28%; ELG1 DNA repair: inconclusive

Results for COc1ccc(/C(N)=N/OC(=O)Cc2cccs2)cc1 ?
ELG1 genotox: inconclusive; Rab9 prom act: 3.2µM*; SMN2 splice up: inconclusive; FLuc modulator: 12µM*; NPC1 promoter act: inconclusive; ELG1 DNA repair: inconclusive

Results for CN(C(=O)c1cc(COc2ccc(F)cc2Cl)on1)C1CCCc2ccccc21 (centres undefined) ?
ELG1 genotox: -9%; Rab9 prom act: -2%; FLuc modulator: 0%; NPC1 promoter act: -20%; ELG1 DNA repair: -17%

How did O=C(COC(=O)CCCSc1nc2ccccc2[nH]1)Nc1cccc(F)c1 do in these assays?
ELG1 genotox: 1%; Rab9 prom act: -3%; FLuc modulator: 13µM*; NPC1 promoter act: -2%; ELG1 DNA repair: 29%

How did CC1CCN(C(=O)c2ccc(NC3=C(Cl)C(=O)N(Cc4ccccc4)C3=O)cc2)CC1 do in these assays?
ELG1 genotox: 0%; Rab9 prom act: 4%; FLuc modulator: -2%; NPC1 promoter act: 0%; ELG1 DNA repair: 10µM*

What do the screens show for `COc1ncc2nc(CCc3ccccc3)c(=O)n(CCC#N)c2n1`?
SMN2 splice up: -12%

How did Cc1ccc(SCc2cn3c(C)csc3n2)cc1 do in these assays?
ELG1 genotox: 1.6µM*; Rab9 prom act: 0.63µM*; SMN2 splice up: 8.9µM*; FLuc modulator: 2.1µM*; NPC1 promoter act: 0.63µM*; ELG1 DNA repair: inconclusive

What do the screens show for `O=C(N/N=C/c1ccncc1)c1cccc(N/N=C/c2ccncc2)c1`?
ELG1 genotox: -2%; Rab9 prom act: inconclusive; SMN2 splice up: inconclusive; FLuc modulator: 11µM*; NPC1 promoter act: 3.5µM*; ELG1 DNA repair: 9%

How did COc1cccc(CNC(=O)CCc2c(C)c3cc4c(C)coc4c(C)c3oc2=O)c1 do in these assays?
SMN2 splice up: 14%; FLuc modulator: -6%

Results for CCCOc1ccc(-c2nc(-c3ccc(N)cc3)cs2)cc1 ?
ELG1 genotox: 5%; Rab9 prom act: inconclusive; FLuc modulator: 7.6µM*; NPC1 promoter act: 24%; ELG1 DNA repair: 6%

How did c1ccc(-c2nnc(CSc3nnc(-c4cccs4)o3)o2)cc1 do in these assays?
ELG1 genotox: 5%; Rab9 prom act: -7%; SMN2 splice up: 7%; FLuc modulator: -2%; NPC1 promoter act: -4%; ELG1 DNA repair: -3%

What do the screens show for `CN1CCN(CCNC(=O)c2cnn(-c3ccc(Cl)cc3)c2C2CCN(C(=O)OC(C)(C)C)CC2)CC1`?
FLuc modulator: 0%

What do the screens show for `CCc1ccc2[nH]c3nc(SCc4nnc(-c5ccccc5)o4)nnc3c2c1`?
ELG1 genotox: -3%; Rab9 prom act: -5%; FLuc modulator: 2%; NPC1 promoter act: -4%; ELG1 DNA repair: -13%

Results for CCn1ncc(/C=N\NC(=O)c2csc3ccccc23)c1C ?
ELG1 genotox: inconclusive; Rab9 prom act: -8%; SMN2 splice up: 23%; FLuc modulator: 11µM*; NPC1 promoter act: -10%; ELG1 DNA repair: inconclusive

What do the screens show for `Cc1ccc(OCCSc2nc3ccccc3n2CC(=O)N2CCCCC2)c(C)c1`?
FLuc modulator: -2%
